Test [1] can be described thus: qHTS assay to identify small molecule agonists of the RXR signaling pathway - cell viability counter screen (AID 1159529). Also: nearly all actives have a fitted effect of over 50% in size. Also: potency is read from the fitted curve at half-maximal effect. The method in brief:
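Steps: seed RXR-alpha-UAS-bla HEK 293T cells in assay medium containing 2% charcoal-stripped FBS; incubate 5 hr; add compounds in DMSO; incubate 16 hr at 37 C; after the bla read, add CellTiter-Glo and read luminescence at 30 min.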
In general terms: Quantitative high-throughput screening tests each substance at several concentrations.

A short description of test [2]: qHTS assay to identify small molecule antagonists of the retinoid acid receptor (RAR) signaling pathway - cell viability counter screen (AID 1159551). Also: nearly all actives have a fitted effect of over 35% in size. The method in brief:
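Cells (C3RL4) are plated, incubated overnight, dosed with compound in DMSO, then given retinol at 1 uM final. After 6 h at 37 C, CellTiter-Glo is added and luminescence read following 30 min at room temperature.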

Test [3] can be described thus: qHTS assay to identify small molecule antagonists of the retinoic acid receptor (RAR) signaling pathway (AID 1159552; also: nearly all actives have a fitted effect of over 50% in size). A digest of the protocol:
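Retinol at 1 uM final stimulated RARE-luciferase expression in C3RL4 cells exposed to test compounds for 6 hr at 37 C. Reduced luminescence, read 30 min after detection reagent, indicated pathway antagonism.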

Test [4] in a line: qHTS assay to identify small molecule agonists of the retinoic acid receptor (RAR) signaling pathway (AID 1159553). A digest of the protocol: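 Seed C3RL4 reporter cells at 1,000 per well and incubate overnight at 37 C. Add compounds in DMSO, incubate 6 hr. Add luciferase reagent, wait 30 min at room temperature, read luminescence.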
Test [5] can be described thus: qHTS assay to identify small molecule antagonists of the estrogen related receptor (ERR) signaling pathway - cell viability counter screen (AID 1224818). Also: series mostly up to about 46 µM. The method in brief:
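ERR cells, 2,000/well; 6 h settle at 37 C/5% CO2; compound pin transfer (DMSO); 17.5 h at 37 C; CellTiter-Fluor, 30 min, fluorescence read.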

Test [6] is described as follows: qHTS assay to identify small molecule antagonists of the estrogen related receptor (ERR) signaling pathway (AID 1224819;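 also: luminescence from an ERR-driven luciferase reporter measured with One-Glo reagent; series mostly up to about 46 µM; nearly all actives have a fitted effect of over 50% in size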). A digest of the protocol: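 qHTS in ERR cells, 2,000/well, 1536 format. Cpd (DMSO) added after 6 h settle, 18 h 37 C. One-Glo luminescence, 30 min RT.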
The nature of test [7]: qHTS assay to identify small molecule agonists of the estrogen related receptor (ERR) signaling pathway (AID 1224820). The method in brief: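 An ERR cell line provided by NTP was seeded at 2,000 cells per well and allowed to settle for 6 h before compounds in DMSO were added. After 18 h at 37 C, luciferase activity was measured by One-Glo luminescence.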
The nature of test [8]: qHTS assay to identify small molecule antagonists of the estrogen related receptor signaling pathway with the pleiotropic PPARgamma coactivator (PGC) cell viability counter screen (AID 1224822;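 also: series mostly up to about 46 µM; viability read after 17.5 h compound exposure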). The method in brief:
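Multiplexed viability counter screen run in PGC/ERR cells treated with compounds for 17.5 h at 37 C; live-cell protease signal measured by CellTiter-Fluor fluorescence.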

Test [9] in a line: qHTS assay to identify small molecule agonists of the estrogen related receptor signaling pathway with the pleiotropic PPARgamma coactivator (PGC) (AID 1224823). A digest of the protocol: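 Compounds dissolved in DMSO are added by pin tool to PGC/ERR cells that have settled for 6 h, and incubation continues 18 h at 37 C. Reporter output is measured as One-Glo luminescence.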
Test [10] in a line: qHTS assay to identify small molecule antagonists of the estrogen related receptor (ERR) signaling pathway from Tox21 library - cell viability counter screen (AID 1224834). Also: nearly all actives have a fitted effect of over 30% in size. Also: potency is read from the fitted curve at half-maximal effect. The method in brief:
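ERR cells, 2,000/well; 6 h settle at 37 C/5% CO2; pin-tool compound transfer in DMSO; 17.5 h at 37 C; CellTiter-Fluor, 30 min; fluorescence intensity.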

The target in test [11] is Luciferin 4-monooxygenase (Photinus pyralis) (UniProt P08659). Description: qHTS assay to identify small molecule inhibitors of firefly luciferase (AID 1224835). Also: nearly all actives have a fitted effect of over 25% in size. Also: potency is read from the fitted curve at half-maximal effect. A digest of the protocol: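 Biochemical qHTS: compounds run as interplate titrations against purified firefly enzyme, with D-luciferin and ATP each at its KM concentration. Light output recorded by CCD imaging.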

A short description of test [12]: qHTS assay to identify small molecule agonists of the constitutive androstane receptor (CAR) signaling pathway - cell viability counter screen (AID 1224836). Also: series mostly up to about 92 µM; nearly all actives have a fitted effect of over 45% in size. The method in brief:
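Cells were seeded and incubated 4 hrs. Compounds were added across 15 concentrations together with PK11195 at 0.75 uM final. Plates were incubated 23 hrs at 37 C. CellTiter-Fluor was added and fluorescence measured.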

Test [13] is described as follows: qHTS assay to identify small molecule antagonists of the constitutive androstane receptor (CAR) signaling pathway - cell viability counter screen (AID 1224837). Also: series mostly up to about 92 µM; nearly all actives have a fitted effect of over 45% in size. A digest of the protocol: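 Viability was measured with CellTiter-Fluor in a HepG2 line carrying stably transfected hCAR and a CYP2B6-2.2kb construct. Cells were exposed for 23 hr at 37 C to 15 compound concentrations with 50 nM CITCO as agonist.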

For test [14], the target named is Nuclear receptor subfamily 1 group I member 3 (Homo sapiens) (UniProt Q14994). Description: qHTS assay to identify small molecule antagonists of the constitutive androstane receptor (CAR) signaling pathway (AID 1224838).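 Also: HepG2 cells stably expressing hCAR with CYP2B6 luciferase reporter stimulated by CITCO; nearly all actives have a fitted effect of over 40% in size.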 The method in brief:
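Antagonist mode used CITCO at a final 50 nM to activate CAR in human hepatoma HepG2 cells carrying stable hCAR and a 2.2 kb CYP2B6 promoter-luciferase construct. Compounds were tested at 15 concentrations over 24 h, with luminescence as the end point.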

Test [15] shares this target. Description: qHTS assay to identify small molecule agonists of the constitutive androstane receptor (CAR) signaling pathway (AID 1224839). Also: series mostly up to about 92 µM; nearly all actives have a fitted effect of over 15% in size. A digest of the protocol:
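Cells were plated and incubated 4 hrs, then dosed with compounds at 15 concentrations. PK11195 was added to 0.75 uM final. After 24 hrs at 37 C, luciferase luminescence was measured.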

Test [16] in a line: qHTS assay to identify small molecule antagonists of the estrogen related receptor signaling pathway with the pleiotropic PPARgamma coactivator (PGC) from Tox21 10K library - cell viability counter screen (AID 1224840; active = well fitted cell-killing curve with a large enough effect in the repeat runs, not every such curve was filed as active; also: nearly all actives have a fitted effect of over 40% in size; also: potency is read from the fitted curve at half-maximal effect). A digest of the protocol:
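Multiplexed viability counter screen in the PGC/ERR cell line: cells treated with DMSO-dissolved compounds for 17.5 hours at 37 C, then viability measured as CellTiter-Fluor fluorescence.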

Test [17] is described as follows: qHTS assay to identify small molecule agonists of the estrogen related receptor signaling pathway with the pleiotropic PPARgamma coactivator (PGC) from Tox21 10K library (AID 1224842). Also: nearly all actives have a fitted effect of over 15% in size. The method in brief: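 PGC/ERR reporter cell line, 2,000 cells per well, incubated 6 h at 37 C before 23 nL compound in DMSO was added. After 18 h at 37 C, One-Glo luminescence read following 30 min at room temperature.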

Test [18] concerns the target Thyrotropin receptor (Homo sapiens) (UniProt P16473). As to the kind of experiment: qHTS assay to identify small molecule agonists of the thyroid stimulating hormone receptor (TSHR) signaling pathway (AID 1224843; calls by dose curve; also: nearly all actives have a fitted effect of over 45% in size). The method in brief:
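Agonist-mode screen: TSHR HEK293 cells received test chemicals for half an hour at room temperature, then HTRF cAMP detection reagents for one hour prior to fluorescence measurement. Each chemical ran as a 15-concentration series, triplicated.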

A short description of test [19]: qHTS assay to identify small molecule antagonists of the estrogen related receptor signaling pathway with the pleiotropic PPARgamma coactivator (PGC) from Tox21 10K library (AID 1224841; call rule not given here; also: actives are mostly falling curves and most rising ones were filed inactive; nearly all actives have a fitted effect of over 50% in size; also: potency is read from the fitted curve at half-maximal effect). A digest of the protocol: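 Steps: plate 2,000 PGC/ERR cells per well; incubate 6 h at 37 C with 5% CO2; transfer compounds from DMSO stocks by pin tool; incubate 18 h at 37 C; add One-Glo; measure luminescence 30 min later.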

“And” between values parts separate entries of the source, which are not always exact repeats. Equal entries are not always repeated. Inconclusive results are not listed. Some structures have more than one record in an assay (separate samples or runs), and their calls can disagree. The source made the active and inactive calls. Unless noted, calls follow the shape of the dose curve; as a rule, active = well fitted curve in the direction sought with a large enough effect in the repeat runs; inconclusive = weak or mixed curves; inactive = no such curve, though single readings can be large; an effect the other way counts as inactive or inconclusive.

Drawing on PubChem BioAssay (Tox21), this text covers Potency and outcome for ten molecules.

Sequence of Luciferin 4-monooxygenase (Photinus pyralis) (P08659 whole entry, looked up): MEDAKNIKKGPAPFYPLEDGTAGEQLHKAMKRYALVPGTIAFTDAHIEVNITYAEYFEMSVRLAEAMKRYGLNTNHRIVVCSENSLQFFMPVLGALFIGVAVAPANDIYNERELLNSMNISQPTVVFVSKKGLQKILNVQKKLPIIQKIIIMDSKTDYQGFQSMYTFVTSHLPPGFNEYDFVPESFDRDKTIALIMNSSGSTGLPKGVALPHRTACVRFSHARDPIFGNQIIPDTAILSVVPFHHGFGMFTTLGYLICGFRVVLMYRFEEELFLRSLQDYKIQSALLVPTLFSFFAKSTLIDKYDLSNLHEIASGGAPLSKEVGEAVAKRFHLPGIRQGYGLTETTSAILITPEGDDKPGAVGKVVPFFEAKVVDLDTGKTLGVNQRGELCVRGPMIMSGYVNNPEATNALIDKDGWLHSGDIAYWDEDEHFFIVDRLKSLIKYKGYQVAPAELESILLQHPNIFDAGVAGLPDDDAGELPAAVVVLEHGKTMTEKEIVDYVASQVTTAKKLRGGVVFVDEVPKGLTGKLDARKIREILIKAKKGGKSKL
Sequence of Nuclear receptor subfamily 1 group I member 3 (Homo sapiens) (Q14994 whole entry, looked up): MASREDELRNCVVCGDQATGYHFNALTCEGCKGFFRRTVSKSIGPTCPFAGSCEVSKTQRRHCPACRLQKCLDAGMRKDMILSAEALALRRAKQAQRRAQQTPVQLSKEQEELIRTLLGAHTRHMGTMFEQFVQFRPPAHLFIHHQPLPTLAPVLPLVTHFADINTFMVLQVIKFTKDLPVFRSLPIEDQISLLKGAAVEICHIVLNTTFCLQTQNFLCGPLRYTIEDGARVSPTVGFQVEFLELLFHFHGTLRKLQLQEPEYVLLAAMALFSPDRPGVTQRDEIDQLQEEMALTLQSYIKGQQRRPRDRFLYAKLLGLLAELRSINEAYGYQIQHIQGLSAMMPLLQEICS
Sequence of Thyrotropin receptor (Homo sapiens) (P16473 whole entry, looked up): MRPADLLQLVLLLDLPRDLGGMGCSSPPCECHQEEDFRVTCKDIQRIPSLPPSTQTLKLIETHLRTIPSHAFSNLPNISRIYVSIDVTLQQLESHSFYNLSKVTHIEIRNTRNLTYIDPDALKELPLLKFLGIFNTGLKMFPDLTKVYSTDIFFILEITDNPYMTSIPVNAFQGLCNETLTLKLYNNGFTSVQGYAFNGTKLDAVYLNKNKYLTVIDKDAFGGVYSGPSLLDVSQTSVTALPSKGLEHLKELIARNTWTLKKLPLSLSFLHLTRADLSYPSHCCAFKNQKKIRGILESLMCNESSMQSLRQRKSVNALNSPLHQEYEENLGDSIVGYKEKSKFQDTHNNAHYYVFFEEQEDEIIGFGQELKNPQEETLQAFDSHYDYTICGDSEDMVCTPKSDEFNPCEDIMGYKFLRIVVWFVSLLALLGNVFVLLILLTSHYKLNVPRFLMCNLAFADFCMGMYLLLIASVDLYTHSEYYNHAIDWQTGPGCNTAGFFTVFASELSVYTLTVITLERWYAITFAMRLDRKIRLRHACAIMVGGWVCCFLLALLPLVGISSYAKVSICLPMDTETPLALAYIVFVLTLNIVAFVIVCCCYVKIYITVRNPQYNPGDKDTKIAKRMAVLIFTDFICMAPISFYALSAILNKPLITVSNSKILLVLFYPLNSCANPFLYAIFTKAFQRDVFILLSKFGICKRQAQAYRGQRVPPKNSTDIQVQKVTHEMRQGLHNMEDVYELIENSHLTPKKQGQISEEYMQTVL

For `Cc1ccccc1C(OCCN(C)C)c1ccccc1` (centres undefined), the Potency result in test [1], in [3], in test [7], in test [9], in [10] and in [11] was “inactive” throughout. Besides, the Potency entry in [12], in test [13], in [14], in [15], in test [16] and in test [17] was “inactive” each time. For the same molecule, the molecule was called inactive in [2], in test [4], in [5], in [6], in test [8] and in test [18].

On to `O=C(O)c1cc(N=Nc2ccc(S(=O)(=O)Nc3ccccn3)cc2)ccc1O`, for which the Potency entry in test [1] and in test [3] was “inactive” each time. For the same molecule, the call in [2], in [4] and in test [18] was inactive. For the same molecule, the Potency is 27.4 µM (active) and 27.3 µM (active) and 23.7 µM (active) in [10]; 71.3 µM (active) and inactive in test [11]; 30.7 µM (active) and inactive in test [16].

Regarding `Cc1noc(NS(=O)(=O)c2ccc(N)cc2)c1C`, the Potency result in test [1], in test [3], in [10], in test [12], in test [13] and in test [14] was “inactive” each time. For the same molecule, the Potency result in test [15] and in test [16] was “inactive” each time. The molecule was called inactive in [2], in test [4] and in test [18].

With `c1ccc2[nH]ccc2c1`, the Potency in test [1] is 48.2 µM (active) and inactive; in test [10] it was 26.9 µM (active) and inactive; in [16], 8.49 µM (active) and inactive; in test [19] it was 2.69 µM (active) and inactive. The molecule was classed as inactive in [2] and in test [18]. The Potency result in test [11] and in test [17] was “inactive” each time.

As to `O=C1NC(=O)c2ccccc21`, the Potency entry in test [1], in test [10], in test [11], in [12], in test [13] and in test [14] was “inactive” each time. Besides, the Potency result in test [15] and in test [16] was “inactive” throughout. The call in test [2] and in [18] was inactive.

`CCCC(O)C(CC)CO` (centres undefined): the Potency entry in [1], in [10], in test [11], in test [12], in test [13] and in test [16] was “inactive” throughout. Moreover, in [2], the result was inactive.

In the case of `O=C(c1ccccc1)c1ccccc1`, the Potency result in test [1], in test [3], in [10], in test [12], in test [13] and in test [16] was “inactive” in each case. The molecule was called inactive in [2] and in test [4].

With `C/C=C/c1ccc(OC)cc1`, the Potency result in [1], in [10], in test [12], in test [13], in test [14] and in [15] was “inactive” throughout. In test [16], the Potency entry is “inactive”. The call in [2] and in test [18] was inactive.

As for `O=C(O)c1cccnc1`, the Potency result in [1], in test [10], in [12], in [13], in test [14] and in [15] was “inactive” each time. Further, the Potency entry in [16] was “inactive”. Moreover, the outcome in [2] and in test [18] was inactive.

As to `O=S(=O)(O)NC1CCCCC1`, the Potency entry in [1], in test [3], in [10], in test [12], in test [13] and in test [14] was “inactive” in each case. In addition, the Potency entry in test [15] and in test [16] was “inactive” in each case. The molecule was classed as inactive in test [2], in [4] and in test [18].
